Measured values as given in PubChem BioAssay (NCI).
The panel holds about 83,000 compounds, 20% with a hit somewhere; the sample as a whole holds those more often.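 Compound tested at a single concentration for 48 hours in 96-well plates; a percent growth value below 10 was scored as active.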 Activity calls are given as the source filed them.

How the values were obtained:
Assay in all cases: NCI-60 one-dose screen, 48 h (100 = growth as untreated, 0 = no growth, -100 = all killed)
Settings in all cases: 10 µM unless noted
[1] = test system: NCI-H23 lung
[2] = test system: NCI-H226 lung
[3] = test system: NCI-H322M lung
[4] = test system: HOP-62 NSCLC
[5] = test system: NCI-H460 lung
[6] = test system: HOP-92 NSCLC
[7] = test system: NCI-H522 lung
[8] = test system: A549/ATCC NSCLC
[9] = test system: 786-0 renal
[10] = test system: COLO 205 colon

Measured: growth

COc1cccc(Cc2nn3cc(-c4ccccc4)nc3s2)c1
inactive: [1] 97.4% | [2] 110% | [3] 91.8% | [4] 95.2% | [5] 105% | [6] 84.8% | [7] 70.3% | [8] 94.4% | [9] 52% | [10] 106%

COc1ccc(-c2nc(NCCO)[nH]c(=O)c2C#N)cc1
inactive: [1] 95.1% | [2] 99.9% | [3] 95.8% | [4] 86.3% | [5] 112% | [6] 98.5% | [7] 88.5% | [8] 98.5% | [9] 101% | [10] 101%

C#C[C@]1(O)CC[C@H]2[C@@H]3CC=C4c5sc(Nc6cc(F)ccc6F)nc5CC[C@]4(C)[C@H]3CC[C@@]21C
inactive: [2] 49% | [3] 50.9% | [6] 13.1% | [8] 56.7%
active: [1] 4.23% | [4] 0.529% | [5] -54.4% | [7] 1.36% | [9] -71.9% | [10] 8.29%

O=C(COc1ccc(/C=C2\Cc3ccc(Cl)cc3C2=O)cc1)Nc1nc2ccccc2s1
inactive: [1] 95.5% | [2] 101% | [3] 134% | [4] 98.2% | [5] 103% | [6] 97% | [7] 96.7% | [8] 99.5% | [9] 103% | [10] 116%

Cc1ccc(C(=O)NN2C(=O)CSC2c2ccc(Cl)cc2)cn1 (stereo not given)
inactive: [1] 84.1% | [2] 82.4% | [3] 119% | [4] 82.2% | [5] 101% | [6] 71.1% | [7] 84.3% | [8] 100% | [9] 107% | [10] 105%

CCOC(=O)Cn1c(C)c(/C=N/NC(=O)c2cc3c(ccc4ccccc43)o2)c2ccccc21
inactive: [1] 27.7% | [2] 19.4% | [3] 41.5% | [4] 26.5% | [6] 60.5% | [8] 21.8% | [9] 20.7%
active: [5] 5.99% | [7] -25.5% | [10] -39.9%

NS(=O)(=O)c1ccc(-n2nc(C(=O)N/N=C\c3ccc(F)cc3)cc2-c2ccc(Br)cc2)cc1
inactive: [1] 83.9% | [2] 81.9% | [3] 94.3% | [4] 65.3% | [5] 84.1% | [6] 67.8% | [7] 54.2% | [8] 74.3% | [9] 106% | [10] 83.1%

O=c1[nH]c2c(ccc3cnccc32)c2c1CCC2
inactive: [8] 14.9% | [9] 12.6%
active: [1] -64.6% | [2] -6.54% | [3] -11.7% | [4] -3.9% | [5] -4.19% | [6] -17.1% | [7] -33.6% | [10] -77.4%

COc1cccc2c(=O)c3c(sc12)c(NCCCN)nc1ccccc13
inactive: [1] 59.7% | [2] 63.4% | [3] 64.4% | [4] 53.2% | [6] 45.7% | [7] 56.5% | [8] 36.3% | [9] 68.2%
active: [5] -30.1% | [10] -24.6%

O=C1c2ccccc2NC(n2sc3ccccc3c2=O)N1c1ccccc1 (stereo not given)
inactive: [1] 99% | [2] 93.3% | [3] 91.9% | [4] 92.3% | [5] 107% | [6] 95.2% | [7] 76.8% | [8] 101% | [9] 92% | [10] 115%

O=c1c2cc(F)ccc2sc2c(NCCCNCCO)nc3ccc(F)cc3c12
active: [5] -32.8% | [6] 4.67%
inactive: [1] 82.5% | [2] 84.8% | [3] 79.4% | [4] 71.5% | [7] 60.9% | [8] 64.7% | [9] 64.1% | [10] 23.3%

Cc1ccc(-c2nc(N3CCN(CC(=O)Nc4ccc(Cl)c(C(F)(F)F)c4)CC3)c3ccccc3n2)cc1
inactive: [1] 92.5% | [2] 90.3% | [3] 87.3% | [4] 98.6% | [5] 92.7% | [6] 96.5% | [7] 81.6% | [8] 75.8% | [9] 91.1% | [10] 86.3%

COc1ccc(-c2nc(NN)c3c(C)nn(-c4ccc(F)cc4)c3n2)cc1
inactive: [1] 66.9% | [2] 80% | [3] 74.6% | [4] 50.6% | [5] 18.8% | [6] 52.7% | [7] 22.6% | [8] 38.1% | [9] 38.6% | [10] 35.4%

Cc1cccc2c3c(sc12)C(c1ccc(Cl)cc1)C(C#N)=C(/N=C/c1ccc(Cl)cc1)O3 (stereo not given)
active: [5] 6.47% | [10] 0.544%
inactive: [1] 27.2% | [2] 18% | [3] 49.9% | [4] 42% | [6] 96.5% | [7] 22.8% | [8] 30.9% | [9] 31.9%

Oc1ccc(Cl)cc1Cc1cc(Cl)cc(Cl)c1O
active: [1] 9.44% | [6] -24.9%
inactive: [2] 90.1% | [3] 29.9% | [4] 22.9% | [5] 20.9% | [7] 38.9% | [8] 46.8% | [9] 59.5% | [10] 114%

COc1ccc2nc(NC(=O)c3cccnc3Nc3ccc(S(N)(=O)=O)cc3)sc2c1
inactive: [1] 105% | [2] 95.5% | [3] 89.8% | [4] 109% | [5] 98.9% | [6] 84.9% | [7] 95.5% | [8] 93.5% | [9] 78.3% | [10] 159%

COc1ccc(OC)c(/C=C/C(=O)N/N=C/c2ccccc2)c1
active: [7] -15.3%
inactive: [1] 65.1% | [2] 86.6% | [3] 79.6% | [4] 67.3% | [5] 13.5% | [6] 76.6% | [8] 48.4% | [9] 54.3% | [10] 42.8%

CCOC(=O)c1c(C)oc2ncnc(N3CCN(C(=O)COc4ccc(C(C)(C)C)cc4)CC3)c12
inactive: [1] 72.5% | [2] 66.5% | [3] 88.8% | [4] 90.8% | [5] 91.4% | [6] 62.9% | [7] 77.9% | [8] 86% | [9] 99.1% | [10] 76.9%

O=C(/C=C/c1sc(Cl)nc1Cl)c1ccccc1
inactive: [1] 95.2% | [2] 99.7% | [3] 95% | [4] 101% | [5] 102% | [6] 94.3% | [7] 93% | [8] 99.9% | [9] 97% | [10] 87.4%

Cc1ccc(C2CC(c3ccc(Nc4ccnc5cc(Cl)ccc45)cc3)=NN2C=O)cc1 (stereo not given)
inactive: [1] 60.3% | [2] 85.1% | [3] 87.8% | [4] 72.5% | [5] 69.8% | [6] 61.5% | [7] 50.1% | [8] 50.2% | [9] 64% | [10] 64.9%

O=c1c2cc(C(F)(F)F)ccc2sc2c(NCCCNCCO)nc3ccccc3c12
inactive: [1] 45% | [2] 75.7% | [3] 58.5% | [4] 40.7% | [6] 27.9% | [9] 43%
active: [5] -82.3% | [7] -22.2% | [8] -29.6% | [10] -53.2%

C=C1C(=O)O[C@H]2[C@H]1CC/C(COC(=O)CSCC(=O)OC/C1=C/CC[C@@]3(C)O[C@H]3[C@H]3OC(=O)C(=C)[C@@H]3CC1)=C\CC[C@@]1(C)O[C@@H]21
inactive: [1] 58.1% | [2] 91.6% | [3] 90.7% | [4] 92.7% | [5] 73.9% | [8] 72.8%
active: [6] -16.9% | [7] -69.7% | [9] 7.49% | [10] -54.9%

COc1cccc(-c2nc(-c3ccc(NS(=O)(=O)c4ccccc4)cc3)[nH]c2-c2ccnc(Br)c2)c1
inactive: [1] 25.8% | [2] 37.3% | [3] 32.4% | [4] 26.5% | [5] 16.7% | [6] 24.5% | [7] 20.7% | [8] 29% | [9] 20% | [10] 35.5%

CCc1ccc2nc(NC(=O)Cc3csc(NC(=O)c4ccco4)n3)sc2c1
inactive: [1] 85.1% | [2] 72.6% | [3] 81.5% | [4] 86.3% | [5] 79% | [7] 60.4% | [8] 91.3% | [9] 71.6% | [10] 107%
active: [6] -17.9%

CCN1C(=O)N(CC)C2Nn3c(s/c(=C\c4ccc([N+](=O)[O-])cc4)c3=O)=NC21 (stereo not given)
inactive: [1] 69.3% | [2] 80.1% | [3] 89.7% | [4] 96.2% | [5] 98.3% | [6] 84.1% | [8] 82.4% | [9] 85.1% | [10] 35.5%
active: [7] 9.71%

COc1ccc(/C=C/c2c(C(=O)/C=C/c3ccc(Cl)cc3)c(C)nc3ccccc23)cc1
active: [5] 0.257%
inactive: [1] 35.8% | [2] 12.4% | [3] 68.6% | [4] 22.7% | [6] 70.2% | [7] 23.6% | [8] 84.1% | [9] 14.3% | [10] 58.4%

CN1C(=C2C(=O)OC(C)(C)OC2=O)CCC1C(=O)NCc1ccc(Cl)cc1Cl (stereo not given)
inactive: [1] 97.9% | [2] 79.1% | [3] 107% | [4] 85.4% | [5] 100% | [6] 85.3% | [7] 54.2% | [8] 79.5% | [9] 103% | [10] 103%
